Assay outcomes: PubChem BioAssay, Broad Institute
Tg IFNy HTS: blocks Toxoplasma gondii growth in the presence of IFN-gamma. activity change, negative = inhibition, % (test concentration not listed). AID 1259416. Toxoplasma gondii growth in IFN-gamma-treated host cells; stronger effect = lower value. 69,000 tested, 3.8% active; in the data active means activity change below about -70%, passing the limit was not always enough;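 further: host cells are HeLa cells infected with Toxoplasma gondii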
* hit, by the source's call; ! = not active in a repeat. This excerpt belongs to a sample that is enriched for hits.

`CCc1ccc(NC(=O)c2nc(Nc3ccccc3)c3ccccc3n2)cc1` gave Tg IFNy HTS -6.
CC(=O)N1CCN(c2ccc3ccc(C(=O)Nc4ccc(C)cn4)cn23)CC1 was read as Tg IFNy HTS -13.
Screening CN(C)CCO[C@H]1CN(S(=O)(=O)c2cccs2)[C@H]2COC[C@@H]12 returned Tg IFNy HTS -4.
`CN(C)C(=O)Cn1c2c(ccc1=O)CCN(Cc1cccs1)CC2` gave Tg IFNy HTS 10.
O=C(Nc1cccnc1)c1cc(-c2cnc(-c3ccccc3)nc2)cn1CC1CC1 was read as Tg IFNy HTS -77*.
Cc1oc(-c2ccccc2Cl)nc1Cn1cnc2onc(-c3ccc(Cl)cc3)c2c1=O was read as Tg IFNy HTS -24.
For O=C(NCc1scnc1-c1ccccc1)c1cn(CCN2CCCCC2)nn1 the results were Tg IFNy HTS -9.
NC(=O)COc1cccc(CN2CCC3(CCNC(=O)CC3)CC2)c1 was read as Tg IFNy HTS 7.
`O=C(c1cc(F)cc(F)c1)N1CCC2(CC1)COCCN(Cc1ccncc1)C2` gave Tg IFNy HTS -15.
Cc1cccc(-c2nc(C)c(CCNC(=O)C(=O)Nc3cc(Cl)ccc3C)s2)c1 was read as Tg IFNy HTS 152.
Screening CNC(=O)c1nn(C)c2c1C(C)(C)Cc1cnc(Nc3ccc(N4CCN(C)CC4)cc3)nc1-2 returned Tg IFNy HTS -58.
Screening CCCCN(C1CCN(C(C)=O)CC1)S(=O)(=O)c1ccc2[nH]c(=O)ccc2c1 returned Tg IFNy HTS 87.
C=CCn1c(SCC(=O)Nc2ccc3c(c2)n(C)c(=O)n3C)nnc1-c1ccco1 was read as Tg IFNy HTS 30.
Screening CC(=O)c1cccc(NC(=S)Nc2ccc(F)cc2)c1 returned Tg IFNy HTS 27.
Screening Cc1nn(CC(=O)NCC2CCCCC2)c(=O)c2nc(-c3ccccc3)sc12 returned Tg IFNy HTS -24.
`CC(C)c1ccc(NC(=O)C2CC(=O)N(CCc3c[nH]c4ccc(F)cc34)C2)cc1` (configuration not stated) gave Tg IFNy HTS -81*.
Screening O=c1[nH]c2cc(Cl)c(Cl)cc2[nH]c1=O returned Tg IFNy HTS -72*.
Screening CCCCCCCc1ccc(NC(=O)NCc2ccccn2)cc1 returned Tg IFNy HTS -37.
For CC(C)NC(=O)Nc1ccc2c(c1)C(=O)N([C@@H](C)CO)C[C@@H](C)[C@H](CN(C)C(=O)C1CCCCC1)OCCCC[C@H](C)O2 the results were Tg IFNy HTS 333.
`CC[C@H]1CN2CCc3cc(OC)c(OC)cc3C2C[C@@H]1CC1NCCc2cc(OC)c(OC)cc21` (some centres not stated) gave Tg IFNy HTS -79*.
CCOc1ccc(CCNC(=O)c2nc(N3CCC(C)CC3)c3ccccc3n2)cc1OCC was read as Tg IFNy HTS -98*.
O=C(CN1CCN(S(=O)(=O)N2CCCC2)CC1)NCC1COc2ccccc2O1 (configuration not stated) was read as Tg IFNy HTS 7.
CCCc1nc(NCc2nnnn2-c2ccccc2)c2cnn(C)c2n1 was read as Tg IFNy HTS -9.
For CC(=O)NCC(=O)N1CC2(CCCC2)c2cc(-c3ccc(C(N)=O)cc3)ccc21 the results were Tg IFNy HTS -1.
CCn1nc(C)c2nc(SCC(=O)Nc3ccc(C)cc3)n(CC3CCCO3)c(=O)c21 (configuration not stated) was read as Tg IFNy HTS -54.
Cc1ccc(S(=O)(=O)N2C[C@H]3C[C@H](NC(=O)c4cc(C)c(C)s4)[C@H]3C2)cc1 was read as Tg IFNy HTS -28.
For COc1ccc(-c2ncnc3c2c(C(=O)N2CCCC2)c2ccccn23)cc1 the results were Tg IFNy HTS -50.
Screening Cc1noc(C)c1CN(C)C(=O)c1cccc(NCc2cccnc2)c1C returned Tg IFNy HTS -9.
Screening Cc1cc(C(=O)N2Cc3nccn3CC(COCCN(C)C)C2)no1 (configuration not stated) returned Tg IFNy HTS -4.
Cc1ccc(C(=O)Nc2ccc(-n3nc(C(F)(F)F)cc3-c3cccs3)cc2)cc1 was read as Tg IFNy HTS 69.
Screening COCCN1CCc2ncc(CNC(=O)c3nccn3C)n2CC1 returned Tg IFNy HTS 6.
Screening Cc1cc(C)c(NC(=O)CN2C(=O)CCc3cc(S(=O)(=O)N4CCCCC4C)ccc32)c(C)c1 (configuration not stated) returned Tg IFNy HTS -43.
For Cc1ccc(-c2nc(CSc3nc4c(c(=O)[nH]3)CN(Cc3ccccc3)CC4)c(C)o2)cc1 the results were Tg IFNy HTS -48.
`CSc1nccc(-c2ccc(O)cc2)n1` gave Tg IFNy HTS -78*.
Screening COc1ccc2c(c1)CC/C2=N/OC(=O)c1cc(SC)ccc1Cl returned Tg IFNy HTS -91*.
Screening Cc1cc(C)nc(Nc2cccc(C3CCCN3C(=O)c3ccccc3)n2)n1 (configuration not stated) returned Tg IFNy HTS 13.
`CSc1ccc(-c2noc(-c3c(O)c4cc(C)ccc4[nH]c3=O)n2)cc1` gave Tg IFNy HTS 17.
CNC(=O)c1ccc(-c2cc(NCCO)nc3[nH]ccc23)s1 was read as Tg IFNy HTS 10.
For COCCN1C(=O)CCc2cc(NS(=O)(=O)c3ccc(C(F)(F)F)cc3)ccc21 the results were Tg IFNy HTS 1.
`CCO[C@H]1CC[C@@H]2[C@@H]1OCCN2C(=O)c1ccc2ccccc2c1` gave Tg IFNy HTS -4.
`Cn1nnc2c1C(COCC1CC1)CN(C(=O)CS(C)(=O)=O)C2` (configuration not stated) gave Tg IFNy HTS -4.
Cc1nc(-c2cn(C(C)C)c3ncccc23)sc1C(=O)N1CCCC(C)C1 (configuration not stated) was read as Tg IFNy HTS -117*.
`O=C(COC(=O)CN1C(=O)C(=O)c2ccccc21)Nc1nc2c(s1)CCCC2` gave Tg IFNy HTS -10.
CCc1cc(C(=O)Nc2n[nH]c(CC3CCCCC3)n2)c2c(C)noc2n1 was read as Tg IFNy HTS -10.
CCO[C@H]1COC[C@@H]1NC(=O)Cc1c(C)[nH]c2ccccc12 was read as Tg IFNy HTS 5.
Screening Cc1ccc(-c2nc3c(s2)CN(S(=O)(=O)c2ccc(C)c(C)c2)CC3)cc1 returned Tg IFNy HTS -25.
Screening CCCN(C/C=C/c1ccccc1)C(=O)Cc1nc(C)sc1C returned Tg IFNy HTS 4.
For COc1cccc(-c2ccc3cc(C(=O)N4CCN(C)CC4)c(-c4cocn4)n3c2)c1 the results were Tg IFNy HTS -47.
Screening OC(COCc1ccccc1)CN1CCNCC1 (configuration not stated) returned Tg IFNy HTS -11.
For Cc1ccc2c(c1)cc(S(=O)(=O)c1ccccc1)c(=O)n2CC(=O)NCc1ccccc1Cl the results were Tg IFNy HTS -30.
For CO[C@@H]1CN(C)C(=O)c2cc(NC(C)=O)ccc2OC[C@H](C)N(Cc2ccncc2)C[C@H]1C the results were Tg IFNy HTS -66.
For C=C1c2cccc(O)c2C(=O)C2C(=O)[C@]3(O)C(=O)C(C(N)=O)C(=O)[C@@H](N(C)C)[C@@H]3[C@@H](O)[C@H]12 (some centres not stated) the results were Tg IFNy HTS -72*!.
Screening COc1cccc(CNC(=O)c2c(O)c3cccnc3n(-c3ccc(F)cc3)c2=O)c1 returned Tg IFNy HTS 163.
COc1cccc(-c2ccc(C3[C@@H]4CN(S(=O)(=O)Cc5ccccc5)C[C@H]3N4)cc2)c1 (some centres not stated) was read as Tg IFNy HTS -81*.
Cc1cnc(C(=O)N2CCC3(CC2)C(=O)NCCN3CC(C)C)cn1 was read as Tg IFNy HTS -32.
`COc1ccc(-c2cc(=S)sc(N)c2C#N)cc1OC` gave Tg IFNy HTS 65.
`CCC/C=C/c1ncccc1NC(=O)C1CC1` gave Tg IFNy HTS -12.
